The values below come from PubChem BioAssay (NCI).

Holding throughout (test): NCI-60 one-dose screen, 48 h (100 = growth as untreated, 0 = no growth, -100 = all killed)
What all share (conditions): 10 µM unless noted

Assay [1] relates to SK-MEL-2 melanoma.
The subject of assay [2] is EKVX NSCLC.
Assay [3] has as its system SN12C renal.
Assay [4] concerns UO-31 renal.
Assay [5] relates to TK-10 renal.
Assay [6] has as its system ACHN renal.
Assay [7] concerns A498 renal.
Assay [8] deals with CCRF-CEM leukemia.
Assay [9] has as its system MOLT-4 leukemia.
In assay [10] the test system is SR leukemia.
In assay [11] the test system is RPMI-8226 leukemia.
In assay [12] the test system is OVCAR-8 ovarian.
Assay [13] relates to OVCAR-5 ovarian.
Assay [14] relates to OVCAR-4 ovarian.
Assay [15] deals with SK-OV-3 ovarian.
For assay [16], the system named is IGROV1 ovarian.
Assay [17] concerns OVCAR-3 ovarian.
Assay [18] has as its system HS 578T breast.
Assay [19] concerns NCI/ADR-RES ovarian.
Assay [20] deals with CAKI-1 renal.

Structures are written as SMILES. This is part of a sample that, as a whole, favours compounds with a hit. Of some 83,000 tested, about 20% had one in any assay.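 Cells were grown in 96-well plates and exposed to the test compound at a single concentration for 48 hours; results are reported as percent growth, with values below 10 considered active.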 A number with no mark means an inactive call. The source made the active and inactive calls.

As to `CCNC(=O)Oc1ccc(/C(=C(\C)c2ccc(Cl)cc2)c2ccc(OCCN3CCCCC3)cc2)cc1`, the growth in assay [1] was 62.9%; in assay [2] it was 57.4%; in [3], 64.8%; in assay [4], 39.3%; in assay [5] it was 83.7%; in [6] it was 79.9%. The growth in assay [7] is 83.6%; in [8] it was 22.4%; in assay [9], 10.7%; in assay [10] it was -20.8% (active); in [11] it was -4.11% (active); in assay [12], 70.4%. Besides, the growth in assay [13] is 74.9%; in assay [14], 43.7%; in assay [15], 63.2%; in assay [16], 56.8%; in assay [17], 60.8%; in [18], 55.9%. Also, the growth in assay [19] was 64.9%.

Take `CCCCCCCCCCCCC[N+](C)(C)Cc1ccccc1`: the growth in [1] is -80.2% (active); in assay [2] it was 3.49% (active); in [3], -55.7% (active); in [4] it was 43.6%; in assay [5] it was -59.5% (active); in assay [6], 16.8%. Further, the growth is 76.5% in assay [20]; -14.8% (active) in assay [8]; -10.1% (active) in assay [9]; -50.9% (active) in [11]; -30.5% (active) in assay [12]; 24.9% in assay [13]. Further, the growth in [14] is 8.67% (active); in assay [15], 4.31% (active); in [16], -49.9% (active); in assay [17], -61.1% (active); in assay [18], -31.4% (active); in [19], 90.2%.

Consider `Clc1ccc2c(NCCCCNc3nc(N4CCCCC4)nc4ccccc34)ccnc2c1`, for which the growth was -65.9% (active) in assay [1]; 38.9% in [2]; 20.3% in assay [3]; -55.6% (active) in [4]; -59.5% (active) in assay [5]; -43.7% (active) in [6]. The growth is 41.1% in [7]; -22.9% (active) in [8]; 1.5% (active) in [9]; -35.7% (active) in [10]; -45.9% (active) in assay [11]; 11.7% in [12]. The growth was 17.1% in assay [13]; 29.8% in assay [14]; 50.8% in [15]; 20.8% in assay [16]; -27.3% (active) in assay [17]; -19.9% (active) in assay [18]. Besides, in [19], the growth is 19.3%.

For the molecule `CC(=O)O[C@H]1CC[C@]2(C)[C@H]3CC=C4[C@@H]5CC(C)(C)CC[C@]5(C(=O)NCCNCCN)CC[C@@]4(C)[C@]3(C)CC[C@H]2C1(C)C`, the growth in assay [1] was 82.5%; in assay [2], 28.8%; in assay [3], -89.9% (active); in assay [4], -91.6% (active); in assay [5], -79% (active); in [6] it was -100% (active). The growth in assay [20] was -68.7% (active); in assay [8] it was -40.1% (active); in assay [9], -39.9% (active); in [11], -44.4% (active); in [12], -85.3% (active); in assay [13] it was -87.7% (active). Besides, the growth in [14] is -25% (active); in assay [15], 95.8%; in assay [16] it was -63.9% (active); in assay [17] it was -91.4% (active); in assay [18] it was 80.6%; in assay [19], -86% (active).

Turning to `O=C(COc1cccc(/C=C2\CSc3ccccc3C2=O)c1)Nc1nccs1`, the growth in assay [1] was 69.3%; in assay [2] it was 25.5%; in [3] it was 89.4%; in [4] it was 60.1%; in assay [5] it was 70%; in [6], 69.9%. Besides, the growth in [20] is 78.1%; in assay [8], 4.26% (active); in assay [9], -51.1% (active); in assay [11], -31.2% (active); in assay [12], 31%; in [13], 83.8%. Further, the growth in assay [14] is 78.3%; in assay [15], 116%; in assay [16] it was -52.2% (active); in [17] it was 24.4%; in [18], -8.26% (active); in [19], 54.8%.

On to `Clc1ccc2c(NCCCCNc3nc(N4CCOCC4)nc4ccccc34)ccnc2c1`, for which the growth was 103% in assay [1]; 45.2% in assay [2]; -8.57% (active) in assay [3]; -89.7% (active) in [4]; -63.1% (active) in assay [5]; -67.5% (active) in [6]. The growth in assay [7] was 90.4%; in [8] it was -21.7% (active); in assay [9], 17.6%; in assay [10], -18.9% (active); in assay [11], -32.2% (active); in assay [12], 9.88% (active). Further, the growth in [13] is 64.8%; in assay [14], -13.1% (active); in assay [15], 64.5%; in assay [16], 44.9%; in assay [17] it was -71.2% (active); in [18] it was 91.8%. The growth in assay [19] is 55.6%.

In the case of `CCNc1ncnc2c1cnn2C1CCCO1` (configuration not stated), the growth in assay [1] is 116%; in [2] it was 115%; in assay [3], 103%; in assay [4], 86%; in assay [5] it was 116%; in assay [6], 104%. The growth is 101% in assay [20]; 87.6% in assay [8]; 92.3% in assay [9]; 94.3% in assay [10]; 98.5% in assay [11]; 115% in assay [12]. In addition, the growth in assay [13] is 102%; in [14] it was 108%; in assay [15] it was 104%; in [17] it was 111%; in [18], 113%; in assay [19], 100%.

As to `COc1cc2nc(N3CCCC3)nc(NCC3CCCCC3)c2cc1OC`, the growth was -43.5% (active) in [1]; 40.2% in assay [2]; 59.6% in assay [3]; 42.5% in [4]; -34.7% (active) in assay [5]; 16.8% in assay [6]. The growth is 13.3% in assay [20]; -9.68% (active) in assay [8]; -16.3% (active) in assay [9]; -38.2% (active) in assay [11]; 12.1% in assay [12]; 29.1% in [13]. The growth was 33.2% in [14]; 77.4% in [15]; 72.3% in assay [16]; 13.1% in assay [17]; -33.5% (active) in [18]; 35.3% in assay [19].
